# Screening data as filed in PubChem BioAssay.
# Dicer inh: inhibitors of human Dicer processing of pre-microRNA | z-score at 25 µM | actives 6% (n = 47,000) | cat-ELCCA pre-miR-21 Dicer processing, chemiluminescence; stronger effect = higher value; in the data active = z-score above about 3, passing the limit was not always enough;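 note: higher signal means more uncleaved substrate so more Dicer inhibition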
# Target sequence (Q9UPY3 whole entry, looked up): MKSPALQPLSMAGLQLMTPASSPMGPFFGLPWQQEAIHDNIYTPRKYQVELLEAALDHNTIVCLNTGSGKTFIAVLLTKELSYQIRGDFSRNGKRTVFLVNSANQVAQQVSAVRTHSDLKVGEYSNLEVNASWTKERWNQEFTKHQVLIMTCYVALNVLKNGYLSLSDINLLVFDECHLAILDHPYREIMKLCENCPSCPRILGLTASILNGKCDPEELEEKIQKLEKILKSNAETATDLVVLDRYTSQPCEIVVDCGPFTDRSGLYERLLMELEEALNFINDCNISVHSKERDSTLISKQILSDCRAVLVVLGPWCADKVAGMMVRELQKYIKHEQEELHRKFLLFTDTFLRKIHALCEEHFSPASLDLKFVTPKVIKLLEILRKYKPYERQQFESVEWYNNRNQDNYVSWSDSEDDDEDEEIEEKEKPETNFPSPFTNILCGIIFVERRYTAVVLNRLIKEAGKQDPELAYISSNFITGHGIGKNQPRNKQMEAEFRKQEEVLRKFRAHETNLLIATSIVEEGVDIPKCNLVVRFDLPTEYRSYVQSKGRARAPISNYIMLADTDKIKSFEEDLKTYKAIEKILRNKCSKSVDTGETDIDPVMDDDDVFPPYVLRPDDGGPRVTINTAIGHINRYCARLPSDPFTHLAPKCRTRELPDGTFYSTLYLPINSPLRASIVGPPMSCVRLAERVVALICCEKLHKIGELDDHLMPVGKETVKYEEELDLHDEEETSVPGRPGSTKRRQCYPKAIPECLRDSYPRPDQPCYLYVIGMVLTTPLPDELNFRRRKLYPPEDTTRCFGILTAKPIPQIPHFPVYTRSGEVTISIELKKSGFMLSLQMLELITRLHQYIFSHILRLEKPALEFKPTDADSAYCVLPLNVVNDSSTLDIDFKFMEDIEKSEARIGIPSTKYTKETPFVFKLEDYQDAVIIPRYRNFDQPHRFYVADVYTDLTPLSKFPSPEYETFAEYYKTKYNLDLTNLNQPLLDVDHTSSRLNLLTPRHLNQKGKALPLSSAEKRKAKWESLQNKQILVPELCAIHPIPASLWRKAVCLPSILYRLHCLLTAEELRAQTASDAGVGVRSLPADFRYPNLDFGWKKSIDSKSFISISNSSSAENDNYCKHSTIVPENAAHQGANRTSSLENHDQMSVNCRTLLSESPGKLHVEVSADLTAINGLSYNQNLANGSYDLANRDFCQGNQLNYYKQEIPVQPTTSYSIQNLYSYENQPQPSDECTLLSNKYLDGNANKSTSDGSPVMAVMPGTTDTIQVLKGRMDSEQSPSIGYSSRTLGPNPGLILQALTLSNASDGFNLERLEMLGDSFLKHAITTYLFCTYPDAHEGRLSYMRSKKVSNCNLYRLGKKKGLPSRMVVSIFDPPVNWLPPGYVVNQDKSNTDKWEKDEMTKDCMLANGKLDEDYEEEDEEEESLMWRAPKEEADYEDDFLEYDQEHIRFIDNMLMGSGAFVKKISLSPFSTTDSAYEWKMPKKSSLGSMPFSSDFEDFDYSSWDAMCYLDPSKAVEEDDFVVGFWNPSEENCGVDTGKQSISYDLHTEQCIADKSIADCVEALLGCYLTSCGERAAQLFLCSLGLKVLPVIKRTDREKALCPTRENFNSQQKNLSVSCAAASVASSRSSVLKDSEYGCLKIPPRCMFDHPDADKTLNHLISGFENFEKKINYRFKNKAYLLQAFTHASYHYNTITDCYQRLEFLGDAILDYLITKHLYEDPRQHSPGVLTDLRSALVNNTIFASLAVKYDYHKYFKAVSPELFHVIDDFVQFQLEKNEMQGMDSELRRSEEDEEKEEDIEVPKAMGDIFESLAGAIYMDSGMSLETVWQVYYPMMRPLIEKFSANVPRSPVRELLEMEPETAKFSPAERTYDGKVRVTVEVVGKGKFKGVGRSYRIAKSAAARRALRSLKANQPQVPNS
# A number is an active result; n = inactive. Shown is part of a subset that was picked to be rich in hits.
SMILES,Dicer inh
CCOc1ccc(C2c3c(oc4ccccc4c3=O)C(=O)N2c2ccccn2)cc1 (centres undefined),n
CSc1sc(NC(=O)Nc2cccc(C(F)(F)F)c2)cc1S(=O)(=O)C(C)C,3.3
O=C(O)CCSc1nc2ccccc2[nH]1,n
CCOC(=O)CNC(=O)Cn1cnc2c1c(=O)n(C)c(=O)n2C,n
Clc1cccc(CN2CCN(Cc3ccco3)CC2)c1,n
COc1cc(OC)c(C(F)(F)F)cc1[N+](=O)[O-],n
O=C1c2oc3ccccc3c(=O)c2C(c2cccc(Br)c2)N1c1ccccn1 (centres undefined),n
CCOC(=O)CCC(=O)Nc1sc2c(c1C(=O)OCC)CCCC2,n
Cc1cc(C)n(-c2nc3c(c(=O)[nH]c(=O)n3C)n2CCOc2ccccc2)n1,n
Cc1ccc(OCCSc2nc3ccccc3o2)cc1,n
O=C(CSc1ncc(Sc2ncccn2)c(-c2ccc(Cl)cc2)n1)c1ccc(Cl)cc1,n
CC(C)CCn1c(NCc2ccco2)nc2c1c(=O)[nH]c(=O)n2C,3.59
Cc1ccc(-c2nnc(NCc3ccccc3)c3ccccc23)cc1S(=O)(=O)NCc1cccnc1,n
N#CC1=C(N)Oc2n[nH]c(-c3ccc4c(c3)OCO4)c2C1c1ccccc1Cl (centres undefined),n
COCCCN1C(=O)C(=O)/C(=C(/O)c2ccc(C)cc2)C1c1ccc(N(C)C)cc1 (centres undefined),3.18
CC(N)=NCCCn1ccnc1,n
O/N=C/c1c(-c2ccc(Cl)cc2)[nH]c2ccccc12,5
N#CC1=C2N=C(N)c3ccccc3N2C2=C(C(=O)CC(c3ccccc3)C2)C1c1cccs1 (centres undefined),n
O=C(Oc1ccccc1)OC1CCS(=O)(=O)C1 (centres undefined),4
CCOC(=O)C1=C(C)NC2=C(C(=O)CCC2)C1c1ccc(OC)c(O)c1 (centres undefined),n
O=C(Oc1ccccc1)c1cc([N+](=O)[O-])cc2c1-c1ccc([N+](=O)[O-])cc1C2=O,n
COc1ccc(/C(O)=C2\C(=O)C(=O)N(CCCN(C)C)C2c2ccc(N(C)C)cc2)cc1 (centres undefined),n
CC12N=NCC1C(=O)N(c1ccc(Cl)cc1)C2=O (centres undefined),3
O=C(O)CN1C(=O)CC(Cc2ccc(Br)cc2)C1=O (centres undefined),n
CC(Sc1nnc2sc3ccccc3n12)C(=O)O (centres undefined),n
SMILES,Dicer inh
COc1ccc(OCc2nnc(NC(=O)Nc3ccccc3F)s2)cc1,n
C/C=C(\C)C(=O)NC(=S)NNC(=O)c1ccc(N(C)C)cc1,n
COC(=O)C1=C(C)NC2=C(C(=O)CC(c3ccccc3)C2)C1c1ccccc1Br (centres undefined),7.61
CCSCCOC(=O)C1=C(C)NC2=C(C(=O)CC(c3ccc(OC)cc3)C2)C1c1ccc(F)cc1 (centres undefined),n
c1ccc(-c2csc(NN=C3C4CC5CC(C4)CC3C5)n2)cc1,n
COCCOC(=O)C1=C(C)NC2=C(C(=O)CCC2)C1c1ccc(Cl)cc1 (centres undefined),n
O=C(CSc1nnc(-c2ccccc2)o1)OCc1ccccc1,3.44
CC(C)CCNC(=O)Oc1ccccc1,n
Cc1cc(=O)[nH]c(SCCOc2ccc(C)c(C)c2)n1,n
O=C1/C(=C\c2ccc(Cl)c(Cl)c2)SC(=S)N1c1ccc(F)c(F)c1,n
COc1ccc(C2C(C#N)=C3N=C(N)c4ccccc4N3C3=C2C(=O)CC(C)(C)C3)cc1OC (centres undefined),8.2
Cn1c(CSc2cc(C(F)(F)F)nc3ccccc23)nnc1SCc1ccccc1,n
CC(=O)c1csc(Nc2ccccc2Cl)n1,n
O=C1CCCC(OC(=O)c2cccc(C(F)(F)F)c2)=C1Cl,n
Nc1ncnc2sc3c(c12)CCCC3,n
Cc1ccc2[nH]c(=O)c(-c3noc(-c4ccccc4)n3)cc2c1,n
O=C(O)c1cc(F)cc(C(F)(F)F)c1,n
O=C(O)COc1ccc2c(c1)oc(=O)c1ccccc12,n
O=[N+]([O-])c1ccc(Sc2cc(Cl)ccc2Cl)nc1,4.7
C(=C\c1ccco1)/C1=NN(Cc2ccccc2)CC1,n
NC(=O)C1CCN(C(=O)Nc2cc3ccccc3s2)CC1,n
O=C(Nc1ccc(Cl)cc1)c1c(O)c2ccccc2[nH]c1=O,n
Cc1cc(C)c(C(N)=O)c(CC(C)(C)C(=O)O)c1,n
COc1ccc(NC(=O)C2C3C=CC(O3)C2C(=O)O)c(OC)c1 (centres undefined),n
O=C(Nc1ccc(F)c(Cl)c1)c1cc2nc(-c3ccco3)cc(C(F)(F)F)n2n1,n
SMILES,Dicer inh
COc1ccc(-c2nc(Nc3nc4ccccc4o3)ncc2C#N)cc1,n
O=S(=O)(c1cccc(C(F)(F)F)c1)n1cccc1,n
Cc1cc(C)c(N/C(N)=N/c2nc(C)cc(=O)[nH]2)c(C)c1,n
Cc1c(CCC(C)C)c(-n2ccnc2)n2c(nc3ccccc32)c1C#N,3.5
O=C(CNc1cc(C(F)(F)F)cc(C(F)(F)F)c1)c1ccc(Cl)cc1,n
COc1cc(C2NC(=O)c3cc([N+](=O)[O-])ccc3N2)cc(OC)c1OC (centres undefined),n
CNS(=O)(=O)c1cc(-c2nnc(Nc3ccc4c(c3)OCO4)c3ccccc23)ccc1C,4.8
O=C1c2oc3ccccc3c(=O)c2C(c2cccc(Cl)c2)N1c1ccccn1 (centres undefined),n
Cn1c(-c2ccccc2)cnc1NCc1ccc(Br)cc1,n
S=C(Nc1ccccc1Cl)N1CCc2ccccc2C1,n
Cc1ccc(S(=O)(=O)Nc2ccc(Cl)c3cccnc23)cc1,3.24
COc1ccc(Cc2nc(S(=O)(=O)c3ccc(Cl)cc3)c(N3CCOCC3)o2)cc1,n
CCNC(=O)c1c(C)nc2ccccn12,n
N#Cc1ccc(NS(=O)(=O)c2ccc3ccccc3c2)cc1,n
Cc1[nH]c2ccccc2c1C1(O)C(=O)N(Cc2cccs2)c2ccccc21 (centres undefined),n
CC1CC(NC(=S)Nc2ccc(I)cc2F)CC(C)(C)C1 (centres undefined),n
Cc1ccc2nc(-c3ccc(N)cc3)[nH]c2c1,4
CCOC(=O)C1=C(C)NC2=C(C(=O)CC(C)(C)C2)C1c1ccc(OCC)cc1 (centres undefined),n
O=C(O)CN1C(=O)c2cccc3cccc(c23)C1=O,3.7
CCCCCCCSc1nnc2[nH]c(=O)cc(N)n12,n
CCN(CC)c1ccc(Nc2nc(-c3cccnc3)cs2)cc1,n
Nc1ccc(-c2nc3ccccc3[nH]2)cc1,n
CCCC(=O)c1cc2cc(Br)ccc2oc1=O,n
Fc1ccc(Cn2c3ccccc3c3nn4cnnc4nc32)cc1,n
CCCCc1c(O)nc(SC)[nH]c1=O,n
SMILES,Dicer inh
CN(n1cnc2ccsc2c1=O)S(C)(=O)=O,n
Cn1c(=O)c2c(nc(N/N=C/c3ccccn3)n2C)n(C)c1=O,n
S=C1CC(c2ccccc2)Sc2ccccc2N1 (centres undefined),n
COC(=O)c1c(NC(=O)c2ccc(OC)c(OC)c2)sc2c1CCC2,n
Cc1cc(C)c(C(=O)O)c(CC(C)(C)C(=O)O)c1,n
Cc1cc(C)nc(SCC(=O)Nc2ncc3c(n2)CCCC3=O)n1,n
O=C(Nc1ccccc1F)c1ccc([N+](=O)[O-])o1,n
CCCCCn1c(NCCO)nc2c1c(=O)[nH]c(=O)n2C,3.6
Cc1ccc(C)n1-c1ccc(N)cc1,n
Cc1nc2ccccc2c2c1C(=O)N(c1ccccc1C(=O)OCC(=O)C(C)(C)C)C2=O,4.71
O=C(c1ccc(F)cc1)n1nccc1-c1csc(-c2ccccc2)n1,n
Cc1onc(-c2c(Cl)cccc2Cl)c1-c1csc(-c2cnccc2C(F)(F)F)n1,n
CC(=O)COc1nc2c(c(-c3ccc(Cl)cc3)c1C#N)CCc1ccccc1-2,3.23
Cn1cc(Cl)c(/C=C(\C#N)S(=O)(=O)c2ccccc2)n1,n
Cc1ccc(CSc2nc3ncccc3[nH]2)cc1,4.27
